# Measured values taken from the supplement of paper PMC6555819.
# Columns and labels:
# Experiment in all cases: PBM binding z-score (relative to random genomic background probes); higher = stronger binding; sequences stand for … in GC…GCGATTGACAGCGTAGAATGAAGG
# [1] = tested on: FXR:RXRa (NR concentration 270 nM, RXRa partner concentration 90 nM)
# Outline: (§1)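 Ligand-free nuclear receptor dimers were bound for 1 h to custom Agilent 4×180K protein-binding microarrays. Detection used antibodies against each partner (one per run). Binding z-scores rest on regression-normalized fluorescence, with random background probes as the reference.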
# [2] = tested on: LXRa:RXRa (NR concentration 270 nM, RXRa partner concentration 90 nM)
# Outline: as §1
# [3] = tested on: LXRa homodimer (NR concentration 270 nM)
# Outline: as §1
# [4] = tested on: LXRb:RXRa (NR concentration 270 nM, RXRa partner concentration 90 nM)
# Outline: as §1
# [5] = tested on: LXRb homodimer (NR concentration 270 nM)
# Outline: as §1
# [6] = tested on: PPARa:RXRa (NR concentration 270 nM, RXRa partner concentration 90 nM)
# Outline: as §1
# [7] = tested on: PPARg:RXRa (NR concentration 180 nM, RXRa partner concentration 90 nM)
# Outline: as §1
# [8] = tested on: PPARg:RXRa 270nM:90nM, anti-RXR (NR concentration 270 nM, RXRa partner concentration 90 nM)
# Outline: as §1
# [9] = tested on: PPARg:RXRa 30nM:10nM, anti-RXR (NR concentration 30 nM, RXRa partner concentration 10 nM)
# Outline: as §1
# [10] = tested on: PPARg:RXRa 90nM:30nM, anti-RXR (NR concentration 90 nM, RXRa partner concentration 30 nM)
# Outline: as §1
# [11] = tested on: PPARg:RXRa DBDmut IVT, anti-RXR (DBD mutation: RXRa K156A/R161A, NR concentration 270 nM, RXRa partner concentration 90 nM)
# Outline: as §1
# [12] = tested on: PPARg:RXRa IVT, anti-PPARg (NR concentration 270 nM, RXRa partner concentration 90 nM)
# Outline: as §1
# [13] = tested on: PPARg DBDmut:RXRa IVT, anti-PPARg (DBD mutation: PPARg1 K132A/R137A, NR concentration 270 nM, RXRa partner concentration 90 nM)
# Outline: as §1
# [14] = tested on: PPARg DBDmut IVT, anti-PPARg (DBD mutation: PPARg1 K132A/R137A, NR concentration 270 nM)
# Outline: as §1
# [15] = tested on: PPARg homodimer (NR concentration 180 nM)
# Outline: as §1
# [16] = tested on: PXR:RXRa (NR concentration 270 nM, RXRa partner concentration 90 nM)
# Outline: as §1
# [17] = tested on: PXR homodimer (NR concentration 270 nM)
# Outline: as §1
# [18] = tested on: RARa:RXR (NR concentration 270 nM, RXRa partner concentration 90 nM)
# Outline: as §1
# [19] = tested on: RARa homodimer (NR concentration 270 nM)
# Outline: as §1
# [20] = tested on: RARb:RXRa (NR concentration 270 nM, RXRa partner concentration 90 nM)
# Outline: as §1
Sequence,PBM binding z-score [1],PBM binding z-score [2],PBM binding z-score [3],PBM binding z-score [4],PBM binding z-score [5],PBM binding z-score [6],PBM binding z-score [7],PBM binding z-score [8],PBM binding z-score [9],PBM binding z-score [10],PBM binding z-score [11],PBM binding z-score [12],PBM binding z-score [13],PBM binding z-score [14],PBM binding z-score [15],PBM binding z-score [16],PBM binding z-score [17],PBM binding z-score [18],PBM binding z-score [19],PBM binding z-score [20]
TGAATAAGGTTAAAGATCAGGGAACGTGGCGTCG,2.83,2.57,0.114,1.71,0.337,3.91,4.41,5.68,4.08,5.9,1.52,2.45,0.601,0.358,1.06,1.73,0.429,3.27,0.953,2.35
GTCCCAAGGTGAATAGGTCGTTGATGAGTAGGCG,0.85,0.873,-0.08,0.623,-0.403,2.26,1.19,1.4,0.109,0.815,1.17,2.18,-0.477,-0.0374,1.53,0.817,0.264,2,0.909,2.12
AGAACGAGGGCACGCTGAGTTGAGAGCAGAGTAG,1.03,1.06,-0.514,0.188,-0.934,2.12,2.05,1.81,0.0205,0.958,4.1,3.68,0.22,0.203,0.469,1.01,0.0274,1.35,-0.318,2.54
CTCGTAAGGTCGGTTGAGGTGAGTATACGGATAA,2.14,1.03,-0.261,0.701,-0.404,1.46,0.0124,0.578,-0.175,0.326,0.0738,0.679,-0.123,0.104,0.333,2.72,0.279,1.82,-0.0631,2.29
ACTAGCAGGCCAAGGGTCTCTCAAGATTAGTCCG,-1.54,-0.539,-0.698,-0.703,-1.05,0.948,2.49,4.52,2.15,4.55,0.281,1.01,-1.04,-0.76,-0.604,-0.568,-0.576,-0.307,-1.21,0.516
CCGACTGGGACAAAGGTTACCATACTCAGTACGA,0.993,1.51,0.114,1.8,-0.631,4.69,9.69,8.78,8.13,10.5,3.26,5.21,0.234,0.111,1.47,1.51,-0.265,2.39,0.207,2.03
ATCTCTAGGTAAAGATAGTTAAGTGAATGCAAAT,-0.0331,0.0561,-0.0773,0.142,0.643,-0.0582,0.771,0.421,0.415,0.236,1.79,1.42,0.229,1.6,0.449,-0.33,0.0795,-0.0694,0.927,-0.0166
GCGACTGGGGCAAAGCTGGTTACCATAAGGTTGG,-0.489,-0.411,-0.621,-0.147,-0.966,0.78,0.929,1.26,-0.311,0.816,4.32,3.14,-0.175,-0.912,-0.562,-0.523,-0.799,-0.0421,-0.562,0.598
AGAATGAGGTTCCCAAAGATCAGGGAAACGCTTG,-0.395,-0.315,-0.36,-0.576,-0.694,0.11,0.423,0.0468,0.142,0.0809,0.186,0.311,1.11,0.173,0.224,-0.152,-0.346,0.182,-0.181,-0.0949
TCTATTAGTTGATTAGCGCAACCGAAACAGCGGA,0.828,0.894,0.314,0.663,0.632,0.774,0.0474,2.11,3.89,2.97,2.41,0.138,0.332,0.505,1.14,0.438,0.358,0.258,1.03,0.252
CGCCAAAGTTCAAGGTAACGTAACAGAAAGCAGC,6.49,5.62,3.2,3.55,0.961,5.17,4,4.83,1.8,3.27,0.89,1.7,0.701,0.562,1.95,4.18,2.34,3.4,1.12,5.28
CGAATGAGGGCATGAGTTGATAGCAAATGCCGAT,0.504,0.377,-0.461,0.209,-0.511,1.7,1.92,1.99,0.599,1.49,4,3.15,0.455,-0.417,0.0655,0.525,0.166,0.61,-0.437,1.8
CCTAGTGGGCCAAAAAGGTCATTGATGCCGATAA,3.3,4.12,3.05,3.87,0.134,4.56,3.16,3.97,1.73,3.24,3.84,4.01,-0.411,-0.658,3.24,4.65,3.02,4.62,1.5,3.94
GCTAGCAGGCGATTTGGGTCACTCAATGACGGGC,0.0524,-0.217,-0.513,-0.281,-0.929,1.48,0.632,0.575,-0.192,0.427,1.67,2.53,-0.476,-0.307,-0.254,0.00388,-0.474,0.575,-0.848,0.752
